According to PubChem BioAssay AID1851 (National Center for Advancing Translational Sciences (NCATS), 2009):
Several values for one entry are separate records, joined by “and”; a condition that tells them apart may be missing. Equal entries are not always repeated. The campaign covered roughly 16,000 compounds. About 5,800 (36%) were called active. About 23% were inconclusive and are not listed. The list shows a part of the results. Values without a mark were called inactive. Calls come from the whole dose curve; as a rule, active = well fitted curve in the direction sought with a large enough effect; inconclusive = small, poorly fitted or top-dose-only effect, or effect the other way; inactive = no such curve, though single readings can be large or run the other way.

molecular target: Cytochrome P450 2C19 (Homo sapiens) (UniProt P33261); test: Cytochrome panel assay with activity outcomes; conditions: recombinant CYP, pro-luciferin dealkylation, luminescence, p450-cyp2c19; series mostly up to 57.1 µM
% is set by controls: 0 for no effect and ±100 for the full control effect.

Sequence of Cytochrome P450 2C19 (Homo sapiens) (P33261 whole entry, looked up): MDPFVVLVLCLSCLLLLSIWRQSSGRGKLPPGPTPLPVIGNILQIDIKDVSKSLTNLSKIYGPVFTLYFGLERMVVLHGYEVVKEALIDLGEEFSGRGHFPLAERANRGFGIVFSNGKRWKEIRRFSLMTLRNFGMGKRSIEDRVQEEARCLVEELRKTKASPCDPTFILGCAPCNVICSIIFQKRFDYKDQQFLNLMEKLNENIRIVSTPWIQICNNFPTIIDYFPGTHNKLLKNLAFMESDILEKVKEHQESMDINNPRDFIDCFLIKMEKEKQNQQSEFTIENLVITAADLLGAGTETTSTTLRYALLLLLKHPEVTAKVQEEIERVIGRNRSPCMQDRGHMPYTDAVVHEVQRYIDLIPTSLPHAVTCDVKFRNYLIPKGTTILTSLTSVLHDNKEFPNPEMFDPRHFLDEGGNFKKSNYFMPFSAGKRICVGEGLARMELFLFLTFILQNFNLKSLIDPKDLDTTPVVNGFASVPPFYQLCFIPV

Row | Compound | activity, negative = inhibition | AC50
1 | CCCC/C=C/C(NC(=O)c1ccc(-c2ccccc2)cc1)c1ccccc1 (centres undefined) |  | inactive
2 | NC(N)=NNC(=O)C(=O)O | 28.3% [at 11.4 µM] | 
3 | CS(=O)(=O)Nc1c(O)ccc2c1CCC[C@H]2C1=NCCN1 |  | inactive
4 | CCCC1(C(=O)OC)C=C2C(=C(C)C(=O)C2C)CN1 (centres undefined) |  | inactive
5 | COc1ccc(N(C)C(=O)c2ccc3nc(-c4ccccc4)c(-c4ccccc4)nc3c2)cc1 |  | 8.91 µM (active)
6 | COc1cc(C(=O)NC(=S)Nc2ccc3oc(=O)ccc3c2)cc(OC)c1OC |  | inactive
7 | COc1ccc(NC(=O)N2CC3(CCN(S(C)(=O)=O)CC3)C2)cc1 |  | inactive
8 | NC(=O)C[C@H](N)C(N)=O | -4.71% [at 11.4 µM] | 
9 | COC(=O)c1cc(-c2ccccc2)sc1NC(=O)CN1C(=O)c2ccccc2C1=O |  | 7.08 µM (active)
10 | O=C(NNC(=S)NC(=O)c1cccnc1)c1ccccc1 |  | inactive
11 | COc1ccc(CCNC(=O)Cn2c(=O)oc3ccccc32)cc1OC |  | inactive
12 | O=C(c1ccco1)N1CCC2(CCCN(Cc3ccccc3)C2)CC1 |  | inactive
13 | COC(=O)[C@H](CCSC)NC(=O)C/C=C\[C@@H](C)CO | 35.2% [at 11.4 µM] | 
14 | O=c1cnc2cnc(Oc3cccc(Cl)c3)nc2n1Cc1ccc(F)cc1 |  | 20 µM (active)
15 | Cc1noc(C)c1-c1cc(N2CCN(C)CC2)ncn1 |  | inactive
16 | CC(=O)N1CC(=O)N(OCc2ccccc2)C1c1ccc(Cl)cc1Cl (centres undefined) |  | 3.16 µM (active)
17 | Cc1noc(C)c1-c1ccc2ncnc(NCc3cccs3)c2c1 |  | 1.26 µM (active)
18 | COc1ccc(CCC(C)Nc2cccc(F)c2)cc1 (centres undefined) |  | 0.891 µM (active)
19 | O=C(c1c(O)c2ccc(Cl)cc2[nH]c1=O)C1CC1 |  | inactive
20 | O=CN[C@@H](Cc1cnc[nH]1)C(=O)O | 6.59% [at 11.4 µM] | 
21 | Cc1cc(Cl)ccc1Oc1ncc(-c2ccc(Cl)cc2)cn1 |  | 2.51 µM (active)
22 | O=C(Nc1ccc2c(c1)OCCO2)C1CCN(C(=O)c2ccccc2)CC1 |  | 22.4 µM (active)
23 | Clc1cccc(Oc2cnc3ccccc3n2)c1 |  | 3.55 µM (active)
24 | COCCCNCCCCOc1c(Cl)cc(C)cc1Br |  | inactive

Row | Compound | activity, negative = inhibition | AC50
25 | CCCN1CCC(=NNC(=O)c2ccc(Br)o2)CC1 |  | 25.1 µM (active)
26 | O=c1c(-c2ccc(F)cc2)nc2cnc(N3CCOCC3)nc2n1Cc1cccs1 |  | inactive
27 | Nc1nc(-c2ccc3ccccc3c2)cc(-c2cc(-c3ccc4ccccc4c3)nc(N)n2)n1 | 10.1% [at 11.4 µM] | 
28 | CSc1nc2ccccc2cc1/C=C(\C#N)c1cccc(C)c1 |  | 3.55 µM (active)
29 | CCCCOC(=O)c1ccc(O)cc1 |  | 6.31 µM (active)
30 | COC(=O)CSc1cc(C(F)(F)F)nc(-c2ccccn2)n1 |  | inactive
31 | COc1cccc(-c2ccc3ncnc(NCCc4c[nH]c5ccc(OC)cc45)c3c2)c1 |  | 3.16 µM (active)
32 | Cc1cccc(CN(C)CCc2ccccn2)c1 |  | 15.8 µM (active)
33 | CC(C)(C=O)Cc1cc(C(C)(C)C)c(O)c(C(C)(C)C)c1 |  | inactive
34 | O=C1c2ccccc2C(=O)N1CC1c2ccccc2CCN1S(=O)(=O)c1ccccc1 (centres undefined) |  | 2 µM (active)
35 | CCOCCCNC(=O)CCS(=O)(=O)Cc1ccc(C)cc1 |  | inactive
36 | COc1ccccc1CNc1ncncc1-c1ccccc1C(F)(F)F |  | 1.58 µM (active)
37 | CC(C)(N)C(=O)N[C@@H]1C(=O)N2[C@@H]1SC(C)(C)[C@H]2C(=O)O | 2.03% [at 11.4 µM] | 
38 | CC(=O)c1sc(N)c(C(=O)OC(C)C)c1C |  | 1.58 µM (active)
39 | NS(=O)(=O)Cc1noc2ccccc12 |  | inactive
40 | CCOc1ccc(NC(=O)CCNS(=O)(=O)c2ccc3c(c2)c(=O)n(C)c(=O)n3C)cc1 |  | inactive
41 | CCOC(=O)c1sc(NS(=O)(=O)c2ccccc2)nc1C |  | inactive
42 | Nc1c(-c2cccs2)cnn1-c1nc(-c2ccc(Cl)cc2Cl)cs1 |  | 0.0708 µM (active)
43 | O=c1cc(N2CCOCC2)oc2c(-c3ccccc3)cccc12 |  | inactive
44 | Cc1cccc(Cc2c(C)nc3nc(SCC(=O)NCc4ccco4)nn3c2C)c1 |  | 5.01 µM (active)
45 | Cc1nnc(SCc2nc(N)nc(Nc3ccccc3)n2)s1 |  | 14.1 µM (active)
46 | c1ccc(C(c2ccccc2)N2CC3(CCNCC3)C2)cc1 |  | inactive
47 | CCCn1c(=O)c2[nH]c(C3CCCC3)nc2n(CCC)c1=O |  | inactive
48 | CCN1CCCCC(=N/O)/C(=N/O)CCCC1 | 10.8% [at 11.4 µM] | 

Row | Compound | activity, negative = inhibition | AC50
49 | CN1CCCC[C@@H]1CCN1c2ccccc2Sc2ccc(S(C)=O)cc21 (some centres undefined) |  | inactive
50 | CCCCCCCCOC1OC(CO)C(O)C(O)C1NC(C)=O (centres undefined) |  | inactive
51 | C[N+](C)([O-])CCC=C1c2ccccc2CCc2ccccc21 |  | 0.398 µM (active)
52 | CN1CC[C@@]2(CCCN(C(=O)c3cc(C(F)(F)F)cc(C(F)(F)F)c3)C2)C1 |  | inactive
53 | O=C(O)[C@@H](O)[C@@H](O)[C@H](O)[C@H](O)CO | 2.53% [at 11.4 µM] | 
54 | CCCCCC(=O)O[C@H](CC(=O)O)C[N+](C)(C)C |  | inactive
55 | O=C(COc1ccc(-c2ccccc2)cc1)N/N=C/c1ccccc1Br |  | 2.51 µM (active)
56 | Cc1ccc(NC(=O)NNC(=O)Cn2nc(-c3ccccc3)c(-c3ccccc3)c(C#N)c2=O)cc1 |  | 17.8 µM (active)
57 | COc1ccc(C2CC(=O)CC(=O)C2n2cncn2)cc1 (centres undefined) |  | inactive
58 | O=C(/C=C/c1ccco1)NC(=S)Nc1ccc(N2CCOCC2)c(Cl)c1 |  | 11.2 µM (active)
59 | CCc1c(C)sc(NC(=O)OC)c1C(N)=O |  | inactive
60 | CCOC(=O)C1=C(C)N=C2c3ccccc3C(=O)C2C1c1ccc(C)cc1 (centres undefined) |  | 1 µM (active)
61 | COC(=O)C(NNc1ccccc1)(NC(=O)c1ccccc1F)C(F)(F)F (centres undefined) |  | 2.24 µM (active)
62 | COc1ccc(CNc2ccnc(-c3cccc(C#N)c3)n2)c(OC)c1 |  | 3.98 µM (active)
63 | COc1ccc(NC(=O)c2cc(S(=O)(=O)N3CCS(=O)(=O)CC3)ccc2Cl)cc1 |  | inactive
64 | CCC/C=C(\CCC)C(NC(=O)c1ccc(C(F)(F)F)cc1)c1ccc(C(F)(F)F)cc1 (centres undefined) |  | inactive
65 | COc1cccc(-c2cncnc2NCCc2c[nH]c3ccc(OC)cc23)c1 |  | 0.316 µM (active)
66 | CC(=O)N(O)CCCCCNC(=O)CCC(=O)N(O)CCCCCNC(=O)CCC(=O)N(O)CCCCCN |  | inactive
67 | Oc1ccc(Cc2cc(Cl)cc(Cl)c2O)cc1Cl |  | 1.26 µM (active)
68 | O=C1C[C@@H](O)[C@@H](O)[C@H]2[C@@H]3C(=O)N(c4cccc(Oc5ccccc5)c4)C(=O)[C@@H]3CC[C@H]12 | 5.15% [at 11.4 µM] and -20.4% [at 11.4 µM] | 
69 | COc1ccc(N2CCN(C(=N)/C(C(C)=O)=C(\C)O)CC2)cc1 |  | inactive
70 | CCC(=O)NC(Nc1sc2c(c1C(=O)OC)CCCC2)(C(F)(F)F)C(F)(F)F |  | 3.98 µM (active)
71 | COc1ccc(C(=O)n2c(SC)nc3cc4c(cc32)OCCO4)cc1 |  | 10 µM (active)
72 | FC(F)(F)c1cccc(N2CCN(CC3CC4C=CC3C4)CC2)c1 (centres undefined) |  | 8.91 µM (active)

Row | Compound | activity, negative = inhibition | AC50
73 | COc1ccc(CN(CCN(C)C)c2ccccn2)cc1 |  | inactive
74 | COc1ccc(-c2csc3c2[N+]2=CCC=C2C3=O)cc1 |  | 3.98 µM (active)
75 | CCn1c2ccccc2c2cc(NC(=O)CSc3nnc(-c4ccc(OC)c(OC)c4)n3N)ccc21 |  | 7.94 µM (active)
76 | CC(C)NC(=O)N1CCCC2(CCN(C(=O)c3csnn3)CC2)C1 |  | inactive
77 | COc1ccccc1NC(=O)CN1CCC(C(=O)c2ccc(F)cc2)CC1 |  | 5.01 µM (active)
78 | CCN1C(=O)[C@H]2[C@H]3[C@H](O)[C@H](O)C/C(=N/O[C@@H](C)c4cn([C@H](CO)Cc5ccccc5)nn4)[C@@H]3CC[C@@H]2C1=O | 4.85% [at 11.4 µM] and 16% [at 11.4 µM] | 
79 | CN1CCN(CN2C(=O)C3C4C=CC(C3C2=O)C2C3C(=O)N(CN5CCN(C)CC5)C(=O)C3C42)CC1 (centres undefined) | 27.4% [at 11.4 µM] | 
80 | Cc1ccc(Cl)c(Nc2ccccc2C(=O)O)c1Cl |  | inactive
81 | CN1CC[C@@]2(CCCN(C(=O)c3cccc(F)c3)C2)C1 |  | inactive
82 | CCOC(=O)CN1C(=O)Nc2ccc(Br)cc2C1c1ccccc1 (centres undefined) |  | 3.98 µM (active)
83 | O=C(O)[C@@H](O)[C@@H](O)[C@@H](O)[C@@H](O)C(=O)O (tested in a mixture with another compound) |  | inactive
84 | CCN=C(N)CSS(=O)(=O)O | -0.003% [at 11.4 µM] | 
85 | Cc1c(C)n(C)c2ccc(C(=O)Nc3cccc4ccccc34)cc12 |  | 3.55 µM (active)
86 | CC(C)(CO)N1CCN(C(=S)Nc2ccccc2)CC1 | 4.38% [at 11.4 µM] | 
87 | CN(C)c1ncc2nc(CCc3ccccc3)c(=O)n(Cc3ccc(F)cc3)c2n1 |  | 0.794 µM (active)
88 | CCCn1nnc(NC(=O)Cc2ccccc2)n1 |  | 10 µM (active)
89 | CCOC(=O)C1=C(O)/C(=C/c2cc(OC)c(OC)c(OC)c2)N=C1C |  | inactive
90 | CNCCc1ccccn1 |  | inactive
91 | CO[C@H]1[C@H](O[C@H]2O[C@@H](C)[C@@H](O[C@@H]3C[C@](C)(O)[C@H](OC(=O)CC(C)C)[C@H](C)O3)[C@@H](N(C)C)[C@@H]2O)[C@@H](CC=O)C[C@@H](C)[C@@H](O)/C=C\C=C/C[C@@H](C)OC(=O)C[C@H]1OC(C)=O |  | inactive
92 | NCCCCC(=O)O |  | inactive
93 | COc1cccc(-c2cc(NCc3ccccc3OC)ncn2)c1 |  | 7.94 µM (active)
94 | COCCSc1nnc(NC(=O)C(C)(C)C)s1 |  | inactive
